TrxR1 substrate: qHTS Assay for Substrates of Mammalian Selenoprotein Thioredoxin Reductase 1 (TrxR1): qHTS; Potency, µM (highest dose often 114 µM), inactives show at the highest dose activity change, negative = substrate turnover; hit rate 0.01% among 390,000; purified TrxR1 substrate turnover, NADPH consumption readout; Thioredoxin reductase 1, cytoplasmic (Rattus norvegicus), O89049; note: potency is the fitted concentration of half-maximal effect; nearly all actives have a fitted effect of over 50% in size
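Rat TrxR1, dispensed at 90 nM, was prereduced with 400 uM NADPH (final) for 5 min at ~22 deg C, then incubated with compound 15 min before 400 uM selenite. A first-read NADPH fluorescence drop versus no-compound background flagged substrates.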
TrxR1 inh: qHTS Assay for Inhibitors of Mammalian Selenoprotein Thioredoxin Reductase 1 (TrxR1): qHTS. Potency, µM (series often up to 114 µM), inactives show top-dose activity change, negative = inhibition, hits mostly inhibitors. AID 588453, 2011. recombinant rTrxR1, NADPH fluorescence consumption, selenite substrate. hit rate 1% among 390,000. Thioredoxin reductase 1, cytoplasmic (Rattus norvegicus), O89049; note: potency is the fitted concentration of half-maximal effect; nearly all actives have a fitted effect of over 65% in size
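Rat TrxR1 (90 nM in the dispensed reagent) was pre-reduced with 400 uM NADPH for 5 min at room temperature, then incubated with compound for 15 min. After 400 uM selenite was added, NADPH fluorescence (Ex 340/Em 450 nm) was followed for 8 min.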
Six1-Eya2 inh: qHTS Assay for Inhibitors of the Six1/Eya2 Interaction | hit rate 0.56% among 360,000 | Homeobox protein SIX1 (Homo sapiens) + Protein phosphatase EYA2 (Homo sapiens), … | activity change, % (concentration not given with the values) | AlphaScreen GST-Six1/His-Eya2 binding, biochemical; active compounds read low; in the data active = activity change below about -65%; inconclusive = mostly about -30% to -63%
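Compounds are tested against tagged Six1 and Eya2 proteins bridged by glutathione donor and nickel acceptor beads; after a one-hour incubation at 37 °C without light, AlphaScreen emission is recorded.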
GALK inh: qHTS Assay for Inhibitors of Human Galactokinase (GALK). AID 1868, 2009. Potency, µM (highest dose often 57.5 µM), for the others: at the top dose activity change, negative = inhibition, most hits filed as inhibitors. P51570. Purified GALK, Kinase-Glo residual ATP luminescence. hit rate 0.007% among 270,000; note: potency is the fitted concentration of half-maximal effect
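The enzyme phosphorylates galactose (100 uM) using ATP (35 uM); inhibition is detected as higher residual ATP, quantified by bioluminescence after 1 h reaction at room temperature, pH 8.0.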
Eya2 phos inh: qHTS Assay for Inhibitors of the Phosphatase Activity of Eya2; Protein phosphatase EYA2 (Homo sapiens), O00167; Potency, µM (top dose mostly 76.9 µM), without a hit: top-dose activity, negative = inhibition, most hits filed as inhibitors; AID 488837, 2010; hit rate 0.006% among 330,000; recombinant Eya2, OMFP fluorescence dephosphorylation (OMFP is methylfluorescein phosphate); note: potency is the fitted concentration of half-maximal effect
Target sequence (O00167 whole entry, looked up): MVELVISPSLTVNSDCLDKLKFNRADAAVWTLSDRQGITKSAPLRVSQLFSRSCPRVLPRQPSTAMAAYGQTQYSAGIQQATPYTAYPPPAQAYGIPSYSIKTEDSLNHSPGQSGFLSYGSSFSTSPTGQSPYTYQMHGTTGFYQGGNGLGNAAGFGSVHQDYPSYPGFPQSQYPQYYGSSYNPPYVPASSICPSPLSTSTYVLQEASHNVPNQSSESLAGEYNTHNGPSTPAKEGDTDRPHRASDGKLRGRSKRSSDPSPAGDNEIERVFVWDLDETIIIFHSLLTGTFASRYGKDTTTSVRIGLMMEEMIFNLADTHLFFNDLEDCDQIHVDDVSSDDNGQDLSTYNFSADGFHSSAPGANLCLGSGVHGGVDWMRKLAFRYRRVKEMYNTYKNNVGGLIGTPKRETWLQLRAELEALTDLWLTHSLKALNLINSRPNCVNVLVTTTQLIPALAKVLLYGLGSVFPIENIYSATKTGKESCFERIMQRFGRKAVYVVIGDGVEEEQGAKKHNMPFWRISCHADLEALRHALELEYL
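Eya2 protein (added as 0.2 uM solution) was preincubated with compound for 10 min at ambient temperature in 50 mM HEPES pH 7.5, 50 mM NaCl, 5 uM MgCl2, 0.05% BSA, 1 mM DTT. OMFP (added at 50 uM) then reacted 10 min; fluorescence read at 485/525 nm.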
CtBP-E1A blk: qHTS Assay for Inhibitors of the CtBP/E1A Interaction | hit rate 0.49% among 340,000 | AlphaScreen GST-E1A/His-CtBP binding, 1536-well; active compounds read low | activity change, % (test concentration not listed) | CtBP / adenovirus E1A interaction (AlphaScreen); in the data active = activity change below about -65%; inconclusive = mostly about -30% to -63%
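In 5 uL wells, 23 nL compound meets equimolar GST-E1A and His-CtBP (5X stock 125 nM each) for 2 h, 37 °C. Beads (5X, 50 ug/mL) then 1 h, 37 °C, dark.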
Starred values were filed as active, the others as inactive; u = inconclusive; x = not tested or not shown; [ ] = another dose, or the depositor's remark. Shown are actives, neighbours in structure and some others; about 1.5% of the full set was active somewhere. Unless noted, calls come from the whole dose curve; as a rule, active = well fitted curve in the direction sought with a large enough effect; inconclusive = small, poorly fitted or top-dose-only effect, or another doubt; inactive = no such curve, though single readings can be large; an effect the other way counts as inactive or inconclusive. % is set by controls: 0 for no effect and ±100 for the full control effect.

SMILES	TrxR1 substrate	TrxR1 inh	Six1-Eya2 inh	GALK inh	Eya2 phos inh	CtBP-E1A blk
CC(C)N(CCC(=O)c1ccc2ccccc2c1)Cc1ccccc1	25%[57.1 µM]	3.2µM*	8	x	5%	-13
N#CC1=C(N)C(C#N)(C#N)C2(C(=O)Nc3ccccc32)C2CCCC=C12 (stereo not given)	-7%	56µM*	-14	1%	-4%	7
Cc1cc(N2CCOCC2)n2ncc(-c3ccc(Cl)cc3)c2n1	157%	73%	9	-1%	15%	2
O=C1c2ccccc2C(=O)N1c1cccc(N2C(=O)c3ccccc3C2=O)n1	6%	7%	x	x	x	x
COc1ccc(C2C=C(c3ccccc3)Nc3nc(NC(=O)/C=C/c4ccc(Cl)cc4)nn32)cc1 (stereo not given)	-1%	-1%	x	x	x	x
Cc1cc(/C=N/n2c(COc3ccccc3)nc3ccccc3c2=O)c(O)c([N+](=O)[O-])c1	-8%	-2%	-88*	x	5%	-80*
O=C(NNc1c2ccccc2nc2ccccc12)c1ccccc1O	-4%	14%	u	-2%	-9%	-73*
O=C(N/N=C(\c1ccccc1)c1ccccn1)c1cccc([N+](=O)[O-])c1	-11%	-7%[57.1 µM]	-91*	0%	-6%	x
CCOC(=O)c1cc(S(=O)(=O)N2CCN(c3ccc(C(C)=O)cc3)CC2)[nH]n1	3%[57.1 µM]	5%[57.1 µM]	x	x	x	x
N#CC(C#N)=Cc1ccc(OC(=O)c2ccccn2)cc1	0%[57.1 µM]	13µM*	-68*	1%	-5%	u
C(=Nc1cnc2ccccc2c1)c1ccnc2ccccc12	91%	12%	x	x	x	x
Cc1nonc1C(=O)N/N=C/c1ccc(O)cc1O	-2%[57.1 µM]	14%[57.1 µM]	-90*	3%	3%	x
CC(N)c1csc(Nc2ccc(C(=O)NCCO)cc2)n1 (stereo not given)	x	x	0	x	x	-10
O=C(c1ccco1)N1CCN(S(=O)(=O)c2ccc(Br)s2)CC1	10%	10µM*	5	0%	-14%	7
COc1cccc(C2c3c(oc4ccccc4c3=O)C(=O)N2CCCN2CCOCC2)c1OC (stereo not given)	-2%	18%	1	x	x	0
CCCC(=O)NNc1c2ccccc2nc2ccccc12	-5%	-15%	-11	0%	0%	-13
Cc1ccccc1OCC(=O)NN1C(=O)C2C3C=CC(O3)C2C1=O (stereo not given)	-5%[57.1 µM]	32µM*	-6	1%	14%	-8
CC(=O)NN1C(=O)/C(=C/c2ccc(Br)o2)SC1=S	-6%[57.1 µM]	25µM*	u	-1%	22%	13
CCC(=O)NC(=S)Nc1ccccc1C(=O)OC	-4%	50µM*	3	1%	6%	11
O=C(N/N=C/c1ccc([N+](=O)[O-])o1)c1sc2ccccc2c1Cl	5%	79µM*	u	-8%	8%	x
CCC(=O)N1CCc2cc(S(=O)(=O)CCC(=O)Nc3ccc(Cl)c(C(F)(F)F)c3)ccc21	-5%	-2%	x	x	x	x
O=[N+]([O-])c1cccc(C=NNc2ccc3ccccc3n2)c1O	9%[57.1 µM]	-6%[11.4 µM]	-91*	x	x	-95*
Cc1ccc(C(=O)Nc2ccccn2)cc1S(=O)(=O)N1CCOCC1	-9%	-16%	2	x	4%	3
COc1ccc(OC)c(NC2=NC3(CCCCC3)N=C(N)N2)c1	7%[57.1 µM]	-4%[57.1 µM]	-84*	-5%	-13%	-73*
Cc1cc(C)cc(NC(=O)CN2CCCN(S(=O)(=O)c3ccc(Br)s3)CC2)c1	-9%	u	-3	0%	-30%	-2
SMILES	TrxR1 substrate	TrxR1 inh	Six1-Eya2 inh	GALK inh	Eya2 phos inh	CtBP-E1A blk
Oc1c(C(c2ccccc2Cl)N2CCCC2)ccc2cccnc12 (stereo not given)	-2%	7.1µM*	u	7%	9%	x
Cc1ccc(CNC(=O)c2cn(C3CCCCC3)c(=O)c3c2c2ccccc2n3C)o1	12%	4µM*	-11	0%	-13%	-8
Cc1ccc(-c2cc(-c3ccc(C)o3)nc(N)c2C#N)cc1	78%	50µM*	-15	-1%	-8%	-20
COCc1cc(CN2CCN(C)CC2)c(O)c2ncccc12	8%	-36%	-92*	2%	3%	-93*
CN(C)S(=O)(=O)c1cc(NC(=O)COC(=O)/C=C/c2ccco2)ccc1Cl	-6%	3.5µM*	-26	6%	2%	x
CC(Sc1oc(-c2cccs2)nc1S(=O)(=O)c1ccccc1)c1ccccc1 (stereo not given)	3%	4%	x	x	x	x
CCN(CC)C(=O)COC(=O)c1ccc(O)cc1	4%[57.1 µM]	10%[57.1 µM]	-1	-3%	x	-2
CCOc1ccc(C(=O)NN2C(=O)C3C4C=CC(O4)C3C2=O)cc1 (stereo not given)	4%	20µM*	0	-2%	-1%	-3
CN=c1scc(-c2ccccc2F)n1/N=C/c1ccc[nH]1	-3%[57.1 µM]	3%[57.1 µM]	-28	6%	1%	-24
COc1cc2c(NC3CCN(C(C)C)CC3)nc(N3CCCN(C)CC3)nc2cc1OCCOCCN(C)C	75%	u	x	x	x	x
COc1cc(OC)c(NC(=O)c2noc3c2CSc2ccccc2-3)cc1Cl	-6%	7.1µM*	x	x	x	x
CCCCC(=O)Nc1cc(C)c(O)c(-c2nc3ncccc3o2)c1	3%	11%	x	x	x	x
O=c1c(C(c2ccc(Cl)cc2)c2c(O)nc3n(c2=O)CCS3)c(O)nc2n1CCS2	4%	10µM*	-11	6%	1%	x
Cc1ccc(CS(=O)Cc2ccc(C(=O)NC3CCCCCC3)o2)cc1 (stereo not given)	10%	u	4	-8%	-2%	-1
Cn1c(=O)[nH]c(=O)c2c1nc(Br)n2C/C=N/NC(=O)c1ccccc1	1%[57.1 µM]	16%[57.1 µM]	2	-2%	2%	-2
NC(=O)NC(=O)CC1S/C(=N/N=C2\CSC(=O)N2)NC1=O (stereo not given)	2%	9%	-90*	0%	-3%	-93*
CCN(CC)c1ccc(-n2nc3cc(C)c(NC(=O)c4ccccc4F)cc3n2)cc1	24%	13%	x	x	x	x
Cc1ccc(S(=O)(=O)/N=C2\C=C(Nc3cccc(C(=O)O)c3)C(=O)c3ccccc32)c(C)c1	-13%	-16%	u	-13%	-14%	-82*
